Compound activity as filed in PubChem BioAssay.
aSyn 5UTR act – Activators working through SNCA 5'UTR binding (MLPCN). alpha-synuclein 5'UTR reporter, activators screen. activity score, % (tested at 7.5 µM), hits read low. hit rate 7.1% among 300,000; in the data active means activity score below about -60%
* marks the source's active call; other numbers are inactive results. Only a sample is shown.

SMILES	aSyn 5UTR act
CCC(C)C(=O)Nc1nc2ccc(OC)cc2s1 (configuration not stated)	-167*
CCOC(=O)C1CCN(C(=O)c2cc3cc4cc(OC)ccc4nc3o2)CC1	-71*
CCOC(=O)C1CCN(C(=O)c2cc3c(ccc4ccccc43)o2)CC1	-115*
C#Cc1ccc2c(c1)COc1c3ccccc3nn1-2	-89*
Cc1cc(-c2ccc(C(C)C)c(S(=O)(=O)N3CCN(c4ccccc4)CC3)c2)on1	56
CCOC(=O)C1(Cc2cccc(OC)c2)CCCN(C(=O)CCc2cccnc2)C1 (configuration not stated)	-133*
N#C/C(=C/c1ccc(O)c(O)c1)c1nc2ccccc2[nH]1	-148*
O=C(CC(SCCO)c1ccc2c(c1)OCO2)c1ccco1 (configuration not stated)	-98*
O=c1c2oc3nc4c(cc3c2ncn1CCCc1ccccc1)CCCC4	-105*
O=C(Nc1sc2c(c1C(=O)NCc1ccco1)CCCC2)c1ccc2c(c1)OCO2	-187*
Cc1cccc(/C(N)=N/OC(=O)c2ccc(Br)o2)c1	-210*
COCCNc1nnc(SC(C)C(=O)Nc2ccc(-c3nc4ccc(C)cc4s3)cc2)s1 (configuration not stated)	-79*
CCN(CC)c1ccc(/C=N/n2nnnc2N)c(O)c1	-89*
Cc1c(NC(=O)c2ccc(Br)o2)cccc1C(=O)O	-86*
Cc1cc(NC(=O)CCCS(=O)(=O)c2nc(-c3cccs3)cc(C(F)(F)F)n2)no1	-92*
O=C1CCN(CCc2ccccc2)CCN1CCSc1ccccc1	-69*
COc1ccc(C(=O)Nc2nc3ccccc3[nH]2)cc1	71
Cc1ccc(Nc2nc(C)c(CCC(C)C)c(=O)[nH]2)cc1	-94*
Nc1cc2ccncc2c2ccccc12	-71*
O=C(COC(=O)c1cc(=O)[nH]c2ccccc12)Nc1nc(-c2ccccc2)cs1	-73*
Cc1[nH]c2ccccc2c1C(=O)NS(=O)(=O)Nc1ccc(Cl)cc1	-82*
N#Cc1c(N2CCCC2)nsc1-c1ccccc1	-180*
OCCc1ccc(O)c(-n2nc3ccccc3n2)c1	-117*
COc1ccc(-n2nc([N+](=O)[O-])c(=NCc3ccc4c(c3)OCO4)n2O)cc1	-109*
C#C[C@]1(O)CC[C@H]2[C@@H]3CCc4cc(OC)ccc4[C@H]3CC[C@@]21C	-70*
SMILES	aSyn 5UTR act
Cc1ccc2nc(NC(=O)CN3C(=O)NC4(CCCCC4)C3=O)sc2c1	-82*
N#Cc1c(N2CCOCC2)nsc1-c1ccccc1	-68*
CCOC(=O)c1sc(=NC(=O)COc2ccccc2)n(C)c1C	-90*
COc1ccc(NC(=O)c2ccc(Br)o2)c([N+](=O)[O-])c1	-109*
Cn1nc(C(F)(F)F)cc1-c1ccc(S(N)(=O)=O)s1	-123*
COC(=O)c1ccc(N2CCN(c3ccccc3)CC2)nc1	-231*
O=C(Nc1ncc([N+](=O)[O-])s1)c1ccc2c(c1)OCO2	103
CCc1nnc(NC(=S)Nc2ccccc2)s1	-124*
COCCn1c(=O)[nH]c2cc(C(=O)Nc3cccc(F)c3)ccc2c1=O	-113*
CCOC(=O)C1CCN(C(=O)/C=C/c2ccc3c(c2)OCO3)CC1	-74*
C=CCn1cccc(/C=C/C(=O)c2ccc(C(C)(C)C)cc2)c1=S	-74*
C/C(N)=C(/C#N)C(=O)CSc1ccc2c(c1)OCCO2	-125*
COc1cc2nc(Nc3ccc(C)c(Cl)c3)nc(N)c2cc1OC	99
Clc1ccc(CO/N=C2\CCCc3nonc32)cc1	-70*
CC(C)(C)c1ccc(NC(=O)CSc2nnc(-c3n[nH]c4ccccc34)o2)cc1	-129*
Cc1cc(C)nc(N/N=C/c2ccccc2)n1	-73*
COc1cc2nc(N(C)C)nc(N)c2cc1OC	-78*
COC(=O)c1ccccc1NC(=O)COC(=O)c1ccccc1N=Nc1ccc(N(C)C)cc1	-80*
CC(=O)NC(c1ccccc1)c1nc2ccccc2[nH]1 (configuration not stated)	-64*
O=C1NCCN/C1=C\C(=O)c1ccc(Cl)cc1	-109*
O=C(Nc1ccccc1)C1=C[C@@H](c2ccc(C(F)(F)F)cc2)C[C@@H](OCCCCO)O1	-95*
CN1CCN(C(=S)c2ccc(-c3cccc(Cl)c3Cl)o2)CC1	-113*
CCC(CC)c1nnc(NC(=O)C2COc3ccccc3O2)s1 (configuration not stated)	-72*
O=C(COc1ccc2ccccc2c1Br)Nc1cccnc1	-210*
O=C(Nc1ncccc1Cl)C1COc2ccccc2O1 (configuration not stated)	-107*
CCOC(=O)Cc1csc(N/N=C\c2cccc(Br)c2)n1	-66*
CN(C)c1ccc(-c2nnc(-c3ccc(S(=O)(=O)C(F)F)cc3)o2)cc1	-63*
N/C(=N\OC(=O)c1ccc(Cl)cc1Cl)c1ccncc1	-112*
O=C(Nc1nc2ccccc2s1)c1ccc(N2CCCCC2)c([N+](=O)[O-])c1	-67*
